Laboratory results reported in PubChem BioAssay (Tox21).
Several values for one entry are separate records, joined by “and”; a condition that tells them apart may be missing. Identical values can stand only once. Records with an inconclusive call do not appear. Some structures have more than one record in an assay (separate samples or runs), and their calls can disagree. Activity calls are given as the source filed them. Unless noted, the call rests on the fitted dose curve; in most records, active means well fitted curve in the direction sought with a large enough effect in the repeat runs; inconclusive means weak or mixed curves; inactive means no such curve, though single readings can be large; an effect the other way counts as inactive or inconclusive.

Columns and labels:
[1] = qHTS assay to identify small molecule antagonists of the androgen receptor (AR) signaling pathway using the MDA cell line in the presence of 0.5 nM R1881 - cell viability counter screen (AID 1259242); further: nearly all actives have a fitted effect of over 45% in size; further: potency means the concentration at half of the fitted maximal effect
In short: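 Cytotoxicity toward MDA-kb2 cells is measured by CellTiter-Fluor live-cell protease fluorescence after 16 hr compound exposure at 37C in the presence of 0.5 nM R1881 stimulator.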

[2] = target: Androgen receptor (Homo sapiens) (UniProt P10275); assay: qHTS assay to identify small molecule antagonists of the androgen receptor (AR) signaling pathway using the MDA cell line in the presence of 0.5 nM R1881 (AID 1259243); further: nearly all actives have a fitted effect of over 50% in size; further: potency means the concentration at half of the fitted maximal effect
In short: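 Steps: seed MDA-kb2 cells, incubate 5 hr at 37C; pin-transfer compounds in DMSO; add R1881 to 0.5 nM final; incubate 16 hr; add ONE-Glo, wait 30 min at room temperature; read luminescence.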

[3] = target: Estrogen receptor (Homo sapiens) (UniProt P03372); assay: qHTS assay to identify small molecule antagonists of the estrogen receptor alpha (ER-alpha) signaling pathway using the BG1 cell line in the presence of 0.1 nM 17-beta-estradiol (AID 1259244); further: nearly all actives have a fitted effect of over 50% in size; further: potency means the concentration at half of the fitted maximal effect
In short: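 After 5 days in hormone-depleted medium (charcoal-stripped serum, no phenol red), VM7Luc4E2 cells were seeded, incubated 24 h, then co-treated with compound and 0.1 nM (final) estradiol for 22 h before luminescence detection.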

[4] = qHTS assay to identify small molecule HDAC inhibitors (AID 1259364); further: nearly all actives have a fitted effect of over 45% in size; further: potency means the concentration at half of the fitted maximal effect; on activity change, negative = inhibition: top concentration of the series differs between compounds
In short: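 Homogeneous cell-based luminescent assay of endogenous class I/II HDAC activity; HCT-116 cells, 2 h compound exposure, 30 min HDAC-Glo development at RT.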

[5] = qHTS assay to identify small molecule HDAC inhibitors - cell viability counter screen (AID 1259365); further: series mostly up to about 92 µM; nearly all actives have a fitted effect of over 50% in size
In short: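 HCT-116 (wild type), 1,500 cells/well, overnight 37C/5% CO2; compound in DMSO 2hr; CellTiter-Glo 30min RT; luminescence read.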

[6] = qHTS assay to identify small molecule agonists of the sonic hedgehog signaling (Shh) pathway - cell viability counter screen (AID 1259366); further: nearly all actives have a fitted effect of over 50% in size; further: potency means the concentration at half of the fitted maximal effect
In short: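 CellTiter-Fluor fluorescence read-out, 1 hr at 37C, added after 23hr compound exposure. Cells: 3T3 Gli1-Luc, an NIH/3T3 clone with stably integrated Gli1-Luc reporter, plated 4hr before compound.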

[7] = qHTS assay to identify small molecule agonists of the sonic hedgehog signaling (Shh) pathway (AID 1259368; calls by dose curve;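 further: NIH/3T3-derived 3T3Gli1-Luc cells carrying a stable Gli1-driven firefly luciferase reporter; series mostly up to about 92 µM; nearly all actives have a fitted effect of over 15% in size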)
In short: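 Steps: seed 3T3 Gli1-Luc cells, incubate 4 hr at 37 C, pin-transfer compounds in DMSO alongside a positive control, incubate 24 hr, add luciferase detection reagent, wait 30 min at room temperature, read luminescence.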

[8] = qHTS assay to identify small molecule agonists of the androgen receptor (AR) signaling pathway in the presence of an antagonist - cell viability counter screen (AID 1259379); further: nearly all actives have a fitted effect of over 25% in size; further: potency means the concentration at half of the fitted maximal effect;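 on activity change, negative = cytotoxicity: MDA-kb2 human breast cancer cells carrying an MMTV luciferase reporter; series mostly up to about 92 µM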
In short: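 Fluorescence from CellTiter-Fluor, added after 15 hr and read 1 hr later, gave cell viability. Cells were MDA-kb2 exposed to compounds (15 concentrations) in the presence of 3.0uM nilutamide at 37C, 0% CO2.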

[9] = qHTS assay to identify small molecule agonists of the estrogen receptor beta (ER-beta) signaling pathway - cell viability counter screen (AID 1259380); further: nearly all actives have a fitted effect of over 30% in size; further: potency means the concentration at half of the fitted maximal effect
In short: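 Same-well viability counter screen. Cells: ER-beta-UAS-bla HEK293T, plated 6 hr before compound, in 2% charcoal-stripped FBS. Compound exposure 16 hr, 37C; viability by CellTiter-Glo luminescence after 30 min at room temperature.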

[10] = target: Androgen receptor (Homo sapiens) (UniProt P10275); assay: qHTS assay to identify small molecule agonists of the androgen receptor (AR) signaling pathway in the presence of an antagonist (AID 1259381; calls by dose curve; further: nearly all actives have a fitted effect of over 15% in size; further: potency means the concentration at half of the fitted maximal effect)
In short: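 Cells are MDA-kb2 (human breast carcinoma, MMTV-luc, AR/GR responsive). Nilutamide is present at 3.0uM final throughout; compounds are added at 15 concentrations and incubated 16hr at 37C before ONE-Glo luminescence detection.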

[11] = qHTS assay to identify small molecule antagonists of the estrogen receptor beta (ER-beta) signaling pathway - cell viability counter screen (AID 1259382); further: nearly all actives have a fitted effect of over 55% in size; further: potency means the concentration at half of the fitted maximal effect; on activity change, negative = cytotoxicity: series mostly up to about 92 µM
In short: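 Following a 6 hr plating period, HEK293T cells carrying a UAS-driven beta-lactamase reporter under ER-beta control received compounds and 1nM E2 (final). After 16 hr at 37C and 2 hr substrate loading, CellTiter-Glo luminescence indicated viability.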

[12] = target: Estrogen receptor (Homo sapiens) (UniProt P03372); assay: qHTS assay to identify small molecule agonists of the estrogen receptor alpha (ER-alpha) signaling pathway in the presence of an antagonist (AID 1259383; calls by dose curve; further: top concentration of the series differs between compounds; nearly all actives have a fitted effect of over 15% in size)
In short: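 Cells are hormone-deprived for 5 days (charcoal-stripped FBS, no phenol red), plated for 24hr, spiked with 10.0nM ICI-182,780, then dosed at 15 concentrations. After 22hr at 37C, ONE-Glo luminescence reports ERE-luciferase activity.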

[13] = qHTS assay to identify small molecule agonists or antagonists of the thyroid stimulating hormone receptor (TSHR) signaling pathway - wild type cell line counter screen (AID 1259384; calls by dose curve)
In short: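 Wild-type Hek293 cells, 800/well, 18 h at 37C, then compound with Ro20-1724 for 30 min RT. cAMP by HTRF (cAMP-d2/anti-cAMP cryptate), 1 h RT, fluorescence read. 15 concentrations, triplicates.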

[14] = target: Thyrotropin receptor (Homo sapiens) (UniProt P16473); assay: qHTS assay to identify small molecule antagonists of the thyroid stimulating hormone receptor (TSHR) signaling pathway (AID 1259385; calls by dose curve; further: nearly all actives have a fitted effect of over 20% in size)
In short: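 TSHR-HEK293 cells (800/well) plated 18 h, then compounds with Ro20-1724 and TSH at 1.5 ng/mL final, 30 min at room temperature. cAMP quantified by HTRF (cAMP-d2/anti-cAMP-cryptate, 1 h); 15 concentrations in triplicate.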

[15] = qHTS assay to identify small molecule agonists of the estrogen receptor alpha (ER-alpha) signaling pathway in the presence of an antagonist - cell viability counter screen (AID 1259386);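 further: cells exposed to compounds for 22 h at 37 °C before the viability read; nearly all actives have a fitted effect of over 30% in size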; further: potency means the concentration at half of the fitted maximal effect; on activity change, negative = cytotoxicity: series mostly up to about 92 µM
In short: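 Cells are starved of estrogens for 5 days in charcoal-stripped serum, seeded for 24hr and co-treated with ICI-182,780 (10.0nM final) and test compounds. After 22hr at 37C, viability is read as CellTiter-Fluor fluorescence.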

[16] = qHTS assay to identify small molecule antagonists of the sonic hedgehog signaling (Shh) pathway - cell viability counter screen (AID 1259367); further: nearly all actives have a fitted effect of over 55% in size; further: potency means the concentration at half of the fitted maximal effect
In short: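 NIH/3T3-derived Gli1-Luc reporter cells, 2,000/well, plated 4 hr before compound addition, then stimulated with conditioned medium for 24 hr at 37C. Viability measured in the same wells by CellTiter-Fluor fluorescence, reagent added at 23 hr for 1 hr.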

[17] = qHTS assay to identify small molecule antagonists of the sonic hedgehog signaling (Shh) pathway (AID 1259369; calls by dose curve; further: nearly all actives have a fitted effect of over 45% in size; further: potency means the concentration at half of the fitted maximal effect)
In short: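 Inhibition of Shh signalling is measured as reduced Gli1-response-element firefly luciferase output in an NIH/3T3-derived stable reporter clone stimulated with conditioned medium for 24hr.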

[18] = target: Estrogen receptor beta (Homo sapiens) (UniProt Q92731); assay: qHTS assay to identify small molecule agonists of the estrogen receptor beta (ER-beta) signaling pathway (AID 1259377; active means well fitted activation curve with a large enough effect in the signal ratio in the repeat runs, not every such curve was filed as active; the % refers to the signal ratio)
In short: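 Beta-lactamase reporter readout: fluorescence of LiveBLAzer B/G FRET substrate after 2 h at room temperature, following 16 h compound treatment of ER-beta-UAS-bla HEK293T cells at 37C in 2% charcoal-stripped FBS medium.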

[19] = target: Estrogen receptor beta (Homo sapiens) (UniProt Q92731); assay: qHTS assay to identify small molecule antagonists of the estrogen receptor beta (ER-beta) signaling pathway (AID 1259378; active means well fitted inhibition curve with a large enough effect in the signal ratio in the repeat runs, not every such curve was filed as active; the % refers to the signal ratio; further: potency means the concentration at half of the fitted maximal effect)
In short: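 ER-beta-UAS-bla HEK293T cells in 2% charcoal-stripped FBS medium treated with compound plus 1nM final 17-beta-estradiol for 16 hr at 37C. Beta-lactamase reporter read by FRET substrate fluorescence after 2 hours at room temperature.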
On the % scale 0 is the no-effect control and ±100 the full control effect.

Androgen receptor (Homo sapiens), sequence (P10275 whole entry, looked up): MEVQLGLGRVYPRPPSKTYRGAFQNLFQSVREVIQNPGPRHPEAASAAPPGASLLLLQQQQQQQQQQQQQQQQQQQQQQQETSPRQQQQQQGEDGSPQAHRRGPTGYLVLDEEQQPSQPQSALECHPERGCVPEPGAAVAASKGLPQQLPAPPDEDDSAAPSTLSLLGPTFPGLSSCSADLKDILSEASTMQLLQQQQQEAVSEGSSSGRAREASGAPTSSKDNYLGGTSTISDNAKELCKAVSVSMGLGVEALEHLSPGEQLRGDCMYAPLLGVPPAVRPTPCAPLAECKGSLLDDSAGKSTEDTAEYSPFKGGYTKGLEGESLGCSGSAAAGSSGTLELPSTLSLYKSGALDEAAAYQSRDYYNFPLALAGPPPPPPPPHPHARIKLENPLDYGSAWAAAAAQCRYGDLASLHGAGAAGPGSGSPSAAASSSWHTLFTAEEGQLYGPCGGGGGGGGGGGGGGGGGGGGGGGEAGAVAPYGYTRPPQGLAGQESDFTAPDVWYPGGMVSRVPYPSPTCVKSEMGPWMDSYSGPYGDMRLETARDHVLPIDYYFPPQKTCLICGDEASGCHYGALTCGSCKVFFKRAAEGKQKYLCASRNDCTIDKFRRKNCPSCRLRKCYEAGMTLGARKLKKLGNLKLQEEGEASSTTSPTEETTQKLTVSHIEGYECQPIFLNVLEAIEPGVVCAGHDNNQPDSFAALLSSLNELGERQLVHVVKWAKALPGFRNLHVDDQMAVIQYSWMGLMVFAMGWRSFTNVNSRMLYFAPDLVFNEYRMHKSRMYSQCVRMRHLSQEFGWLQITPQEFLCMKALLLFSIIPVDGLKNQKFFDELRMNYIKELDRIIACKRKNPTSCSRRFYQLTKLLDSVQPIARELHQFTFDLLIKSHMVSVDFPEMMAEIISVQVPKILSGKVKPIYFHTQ
Estrogen receptor beta (Homo sapiens), sequence (Q92731 whole entry, looked up): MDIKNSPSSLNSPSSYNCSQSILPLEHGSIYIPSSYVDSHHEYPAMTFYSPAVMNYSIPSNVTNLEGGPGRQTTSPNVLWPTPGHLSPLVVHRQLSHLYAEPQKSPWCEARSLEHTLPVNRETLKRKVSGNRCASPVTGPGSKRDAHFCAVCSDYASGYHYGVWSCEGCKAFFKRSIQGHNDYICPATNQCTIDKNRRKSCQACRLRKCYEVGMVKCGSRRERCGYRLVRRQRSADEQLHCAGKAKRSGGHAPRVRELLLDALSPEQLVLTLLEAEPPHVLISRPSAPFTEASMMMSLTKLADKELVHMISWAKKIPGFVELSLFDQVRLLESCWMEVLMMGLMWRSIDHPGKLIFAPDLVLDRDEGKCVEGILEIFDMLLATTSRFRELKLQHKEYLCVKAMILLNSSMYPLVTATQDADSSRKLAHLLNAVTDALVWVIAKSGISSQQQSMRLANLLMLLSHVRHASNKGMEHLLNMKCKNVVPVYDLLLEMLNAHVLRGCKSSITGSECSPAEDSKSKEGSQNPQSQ
Estrogen receptor (Homo sapiens), sequence (P03372 whole entry, looked up): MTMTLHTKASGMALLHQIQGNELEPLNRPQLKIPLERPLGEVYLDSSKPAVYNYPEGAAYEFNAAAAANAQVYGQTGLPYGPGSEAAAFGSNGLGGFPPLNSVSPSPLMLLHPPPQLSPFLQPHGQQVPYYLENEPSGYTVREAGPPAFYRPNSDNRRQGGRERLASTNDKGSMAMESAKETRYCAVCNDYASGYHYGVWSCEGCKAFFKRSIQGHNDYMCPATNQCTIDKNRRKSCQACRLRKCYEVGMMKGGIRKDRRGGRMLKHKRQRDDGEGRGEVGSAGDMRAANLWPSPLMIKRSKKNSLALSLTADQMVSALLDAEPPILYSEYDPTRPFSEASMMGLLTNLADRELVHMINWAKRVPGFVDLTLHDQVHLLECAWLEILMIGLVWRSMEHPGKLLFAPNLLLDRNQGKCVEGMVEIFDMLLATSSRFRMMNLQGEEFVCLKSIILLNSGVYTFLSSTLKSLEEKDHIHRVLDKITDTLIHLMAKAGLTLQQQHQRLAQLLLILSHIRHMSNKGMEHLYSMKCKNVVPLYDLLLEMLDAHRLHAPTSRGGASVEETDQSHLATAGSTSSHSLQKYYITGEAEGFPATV
Thyrotropin receptor (Homo sapiens), sequence (P16473 whole entry, looked up): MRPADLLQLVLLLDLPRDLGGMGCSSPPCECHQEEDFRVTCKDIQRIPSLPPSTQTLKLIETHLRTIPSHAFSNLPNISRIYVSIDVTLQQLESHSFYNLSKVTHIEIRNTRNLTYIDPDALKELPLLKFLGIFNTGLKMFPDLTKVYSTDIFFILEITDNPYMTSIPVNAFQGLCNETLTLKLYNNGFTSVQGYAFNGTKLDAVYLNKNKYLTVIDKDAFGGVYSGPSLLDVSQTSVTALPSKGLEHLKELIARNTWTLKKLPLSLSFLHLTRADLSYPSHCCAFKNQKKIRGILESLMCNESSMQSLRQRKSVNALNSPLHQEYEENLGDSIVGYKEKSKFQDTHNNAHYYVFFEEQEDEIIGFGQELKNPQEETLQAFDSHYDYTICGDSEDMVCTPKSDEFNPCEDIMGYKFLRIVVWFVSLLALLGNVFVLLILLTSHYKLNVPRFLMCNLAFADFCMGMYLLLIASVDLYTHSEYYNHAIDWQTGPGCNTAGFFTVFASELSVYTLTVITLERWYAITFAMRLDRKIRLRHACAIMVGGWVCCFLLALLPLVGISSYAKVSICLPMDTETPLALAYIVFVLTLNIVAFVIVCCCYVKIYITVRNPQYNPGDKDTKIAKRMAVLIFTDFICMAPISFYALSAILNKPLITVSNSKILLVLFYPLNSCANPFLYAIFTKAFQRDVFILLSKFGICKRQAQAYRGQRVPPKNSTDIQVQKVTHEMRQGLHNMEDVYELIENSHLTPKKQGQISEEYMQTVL

O=C(O)Cc1ccc(OCCNC[C@H](O)c2ccccc2)cc1
inactive: Potency [1] | Potency [2] | Potency [3] | Potency [4] | Potency [5] | Potency [6] | Potency [7] | Potency [8] | Potency [9] | Potency [10] | Potency [11] | Potency [12] | outcome [13] | Potency [14] | Potency [15]

Cn1cccc1
inactive: Potency [1] | Potency [2] | Potency [3] | Potency [4] | Potency [5] | Potency [6] | Potency [16] | Potency [17] | Potency [8] | Potency [9] | Potency [10] | Potency [11] | Potency [12] | outcome [13] | Potency [15]

O=C1C=CC(=O)N1c1ccccc1
active: Potency [1] 61.1 µM | Potency [2] 30.6 µM | Potency [3] 61.1 µM | Potency [4] 27.3 µM | Potency [6] 9.69 µM | Potency [16] 12.2 µM | Potency [17] 6.11 µM | Potency [8] 61.1 µM | Potency [9] 27.3 µM | Potency [11] 48.6 µM | Potency [15] 68.6 µM
inactive: Potency [7] | Potency [18] | Potency [10] | Potency [12]

CC1=C(/C=C/C(C)=C/C=C/C(C)=C/C(=O)Nc2ccc(O)cc2)C(C)(C)CCC1
8.85 µM (active) and inactive: Potency [10]
active: Potency [1] 23.7 µM | Potency [2] 55.9 µM and 18.8 µM | Potency [3] 28 µM and 13.3 µM | Potency [6] 31.4 µM and 21.1 µM | Potency [16] 28 µM and 21.1 µM | Potency [17] 14 µM and 11.9 µM | Potency [8] 49.8 µM and 23.7 µM | Potency [9] 62.7 µM and 26.6 µM | Potency [11] 70.3 µM | Potency [15] 31.4 µM and 13.3 µM
inactive: Potency [4] | Potency [7] | Potency [12] | outcome [13] | Potency [14]

CCOB(OCC)OCC
inactive: Potency [1] | Potency [2] | Potency [3] | Potency [5] | Potency [6] | Potency [16] | Potency [7] | Potency [17] | Potency [18] | Potency [8] | Potency [9] | Potency [10] | Potency [11] | Potency [12] | outcome [13] | Potency [15]

C=C1C(C)(C)[C@@]2(Cl)C(Cl)[C@]1(Cl)C(Cl)(Cl)C2(Cl)Cl (some centres not stated)
inactive: Potency [1] | Potency [3] | Potency [4] | Potency [5] | Potency [16] | Potency [7] | Potency [10] | Potency [12] | outcome [13] | Potency [14]
active: Potency [2] 60 µM | Potency [17] 21.3 µM | Potency [19] 30.1 µM | Potency [9] 60 µM

NC(=O)c1nc(-c2cccc(-c3cc(F)ccc3OCC(F)(F)C(F)(F)F)c2)n[nH]1
inactive: Potency [1] | Potency [4] | Potency [5] | Potency [16] | Potency [7] | Potency [8] | Potency [10] | Potency [12] | outcome [13]
active: Potency [2] 54.5 µM | Potency [3] 54.5 µM | Potency [17] 3.06 µM | Potency [9] 61.1 µM

CCN=C1C=CC(=C(c2ccc(N(CC)CC)cc2)c2ccc(N(CC)CC)cc2)c2ccccc21
inactive: Potency [18] | Potency [10] | Potency [12]
active: Potency [1] 2.71 µM | Potency [2] 0.608 µM | Potency [3] 0.682 µM | Potency [4] 27.1 µM | Potency [6] 21.6 µM | Potency [16] 24.2 µM | Potency [17] 0.0963 µM | Potency [8] 2.16 µM | Potency [9] 27.1 µM | Potency [11] 21.6 µM | Potency [15] 9.63 µM

O=CC1CC1
inactive: Potency [1] | Potency [2] | Potency [3] | Potency [4] | Potency [5] | Potency [6] | Potency [16] | Potency [17] | Potency [18] | Potency [8] | Potency [9] | Potency [10] | Potency [11] | Potency [12] | outcome [13] | Potency [14] | Potency [15]

CCCSS/C(CCO)=C(\C)N(C=O)Cc1cnc(C)nc1N
inactive: Potency [1] | Potency [2] | Potency [3] | Potency [4] | Potency [5] | Potency [16] | Potency [7] | Potency [8] | Potency [10] | Potency [11] | Potency [12] | outcome [13] | Potency [15]
active: Potency [9] 26.6 µM

CC(C)=CCCC(C)O (configuration not stated)
inactive: Potency [1] | Potency [2] | Potency [3] | Potency [4] | Potency [6] | Potency [16] | Potency [7] | Potency [17] | Potency [19] | Potency [8] | Potency [9] | Potency [10] | Potency [11] | Potency [12] | outcome [13] | Potency [14] | Potency [15]

COc1ccccc1C=O
inactive: Potency [1] | Potency [2] | Potency [3] | Potency [5] | Potency [6] | Potency [16] | Potency [7] | Potency [17] | Potency [18] | Potency [19] | Potency [8] | Potency [9] | Potency [10] | Potency [11] | Potency [12] | outcome [13] | Potency [14] | Potency [15]

CCCCCCCCCCCCCCCCCO
inactive: viability change, negative = cytotoxic [1] -1.99% [at 19 µM] | activity, negative = inhibition [2] -1.74% [at 19 µM] | activity change, negative = inhibition [3] 0.173% [at 19 µM] | activity change, negative = inhibition [4] -0.454% [at 19 µM] | activity change, negative = cytotoxicity [5] 1.77% [at 19 µM] | viability change, negative = cytotoxic [6] -3.91% [at 19 µM] | viability change, negative = cytotoxic [16] 5.3% [at 19 µM] | activity change, negative = inhibition [17] -1.47% [at 19 µM] | activity change, negative = cytotoxicity [8] 1.97% [at 19 µM] | activation [10] -1.33% [at 19 µM] | activity change, negative = cytotoxicity [11] 3.37% [at 19 µM] | activation [12] -1.67% [at 19 µM] | activity change, negative = cytotoxicity [15] 2.39% [at 19 µM]
